Results published in PubChem BioAssay.
Values without a mark were called inactive. Entries that show only a call come without a potency. For part of these data: Potency and affinity values are given separately. Active and inactive are the calls of the source. Unless noted, no rule for the calls is given here.

Legend:
[1] = antimalarial activity against Dd2 strain (AID 2302;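 active = growth inhibition above 50% at the single 2 µM test dose, taken to imply half-maximal potency below 2 µM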); settings: P. falciparum Dd2 in RBCs, LDH growth readout, 72 h; at 2 µM; stronger effect = higher value
[2] = human hepatoma cell viability loss – ATP luminescence, cytotoxicity control for P. falciparum antimalarial project, primary screen (AID 2303;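 active = inhibition above 50%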); settings: HepG2 viability, 24-48 h, at 10 µM, stronger effect = higher value
[3] = target: L-lactate dehydrogenase (Plasmodium falciparum (isolate CDC / Honduras)) (UniProt Q27743); test: PfLDH activity inhibition – cell lysate, 3D7 strain, counter-screen for P. falciparum growth inhibition project (AID 2304); settings: P. falciparum 3D7 crude extract, LDH APAD/NBT absorbance; at 2 µM; stronger effect = higher value
[4] = inhibition of 3D7 malaria parasite growth – strain 3D7 (AID 2306); settings: P. falciparum 3D7 erythrocytic growth, LDH absorbance, 72 h; at 2 µM; stronger effect = higher value
[5] = target: Calcium-dependent protein kinase 1 (Plasmodium falciparum (isolate 3D7)) (UniProt P62344); test: PfCDPK1 kinase inhibitors, biochemical, TCAMS library (AID 1159585; cut-off not given, nearly all actives have IC50 up to about 0.98 µM;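 also: inhibitors leave more ATP so luminescence rises with inhibition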); settings: recombinant PfCDPK1, Kinase-Glo ATP depletion luminescence
[6] = target: Plasmodium falciparum protein kinase 6 (PK6, PF3D7_1337100) (UniProt Q8IDW1); test: PfPK6 kinase inhibitors, biochemical, TCAMS library (AID 1159586); settings: recombinant PfPK6, Kinase-Glo ATP depletion luminescence
[7] = target: Protein kinase 7 (PK7), Plasmodium falciparum 3D7 (PF3D7_0213400) (UniProt Q7YTF7); test: inhibition of Plasmodium PK7 catalytic activity – biochemical, TCAMS antimalarial set, Kinase-Glo luminescence (AID 1159587); settings: recombinant PfPK7, Kinase-Glo ATP depletion luminescence
[8] = target: Calcium-dependent protein kinase 4 (Plasmodium falciparum (isolate 3D7)) (UniProt Q8IBS5); test: PfCDPK4 kinase inhibitors, biochemical, TCAMS library (AID 1159588; cut-off not given, nearly all actives have IC50 up to about 0.91 µM); settings: recombinant PfCDPK4, Kinase-Glo ATP depletion luminescence
Chain of Calcium-dependent protein kinase 4 (Plasmodium falciparum (isolate 3D7)) (Q8IBS5 whole entry, looked up): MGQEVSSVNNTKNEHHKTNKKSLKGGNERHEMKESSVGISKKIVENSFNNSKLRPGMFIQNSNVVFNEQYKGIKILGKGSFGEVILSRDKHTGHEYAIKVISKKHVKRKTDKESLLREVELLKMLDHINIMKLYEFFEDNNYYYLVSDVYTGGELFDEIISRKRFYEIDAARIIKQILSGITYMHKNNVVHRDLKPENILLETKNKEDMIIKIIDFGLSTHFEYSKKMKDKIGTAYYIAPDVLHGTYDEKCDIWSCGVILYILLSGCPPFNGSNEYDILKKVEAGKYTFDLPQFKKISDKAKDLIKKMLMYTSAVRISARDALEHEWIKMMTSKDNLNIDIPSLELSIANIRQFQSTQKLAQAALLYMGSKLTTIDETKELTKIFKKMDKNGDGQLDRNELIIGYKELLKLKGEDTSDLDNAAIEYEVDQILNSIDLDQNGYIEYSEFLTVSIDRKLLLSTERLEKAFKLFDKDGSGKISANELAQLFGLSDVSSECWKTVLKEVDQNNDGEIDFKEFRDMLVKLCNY

Chain of Protein kinase 7 (PK7), Plasmodium falciparum 3D7 (PF3D7_0213400) (Q7YTF7 1-343): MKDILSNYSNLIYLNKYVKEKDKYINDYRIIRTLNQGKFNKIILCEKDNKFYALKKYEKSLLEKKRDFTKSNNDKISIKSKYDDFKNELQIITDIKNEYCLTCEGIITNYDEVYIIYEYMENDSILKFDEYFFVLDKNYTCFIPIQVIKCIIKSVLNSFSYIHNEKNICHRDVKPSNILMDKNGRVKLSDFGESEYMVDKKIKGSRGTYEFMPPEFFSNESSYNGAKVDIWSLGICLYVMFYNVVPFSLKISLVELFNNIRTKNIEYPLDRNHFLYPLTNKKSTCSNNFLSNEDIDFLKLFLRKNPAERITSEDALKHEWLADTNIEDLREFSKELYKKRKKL
Chain of L-lactate dehydrogenase (Plasmodium falciparum (isolate CDC / Honduras)) (Q27743 whole entry, looked up): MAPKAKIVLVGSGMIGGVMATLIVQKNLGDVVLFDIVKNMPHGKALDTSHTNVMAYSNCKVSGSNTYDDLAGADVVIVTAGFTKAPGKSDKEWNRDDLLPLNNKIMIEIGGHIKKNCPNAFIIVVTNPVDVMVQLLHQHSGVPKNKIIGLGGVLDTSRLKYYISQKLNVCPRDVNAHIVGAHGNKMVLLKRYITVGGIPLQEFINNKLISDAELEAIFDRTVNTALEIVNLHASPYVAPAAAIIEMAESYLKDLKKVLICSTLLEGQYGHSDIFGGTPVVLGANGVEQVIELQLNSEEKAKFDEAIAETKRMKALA
Chain of Calcium-dependent protein kinase 1 (Plasmodium falciparum (isolate 3D7)) (P62344 whole entry, looked up): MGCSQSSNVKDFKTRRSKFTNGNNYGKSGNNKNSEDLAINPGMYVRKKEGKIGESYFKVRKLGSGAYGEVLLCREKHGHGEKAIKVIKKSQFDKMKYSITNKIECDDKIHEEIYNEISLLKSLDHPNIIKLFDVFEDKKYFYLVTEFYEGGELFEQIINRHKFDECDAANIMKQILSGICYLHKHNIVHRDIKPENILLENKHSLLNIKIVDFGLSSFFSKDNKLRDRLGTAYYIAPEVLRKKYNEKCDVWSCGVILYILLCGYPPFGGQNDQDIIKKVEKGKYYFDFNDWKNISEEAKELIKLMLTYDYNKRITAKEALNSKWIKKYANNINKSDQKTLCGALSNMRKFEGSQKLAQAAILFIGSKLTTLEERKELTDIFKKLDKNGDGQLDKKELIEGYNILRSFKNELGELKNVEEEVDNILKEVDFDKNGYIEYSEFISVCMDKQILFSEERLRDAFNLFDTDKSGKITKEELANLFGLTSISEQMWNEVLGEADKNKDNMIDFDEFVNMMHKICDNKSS
Chain of Plasmodium falciparum protein kinase 6 (PK6, PF3D7_1337100) (Q8IDW1 1-305): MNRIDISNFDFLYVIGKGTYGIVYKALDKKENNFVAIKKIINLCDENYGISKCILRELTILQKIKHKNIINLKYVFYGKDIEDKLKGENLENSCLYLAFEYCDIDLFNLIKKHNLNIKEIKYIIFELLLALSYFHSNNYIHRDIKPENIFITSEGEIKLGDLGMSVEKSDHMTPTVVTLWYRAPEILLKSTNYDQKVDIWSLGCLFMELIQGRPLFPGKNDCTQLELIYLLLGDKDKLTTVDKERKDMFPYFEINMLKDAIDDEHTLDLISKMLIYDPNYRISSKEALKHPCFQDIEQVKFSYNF

Row | SMILES | growth inhibition [1] | inhibition [2] [%] | inhibition [3] [%] | growth inhibition [4] | outcome [5] | outcome [6] | outcome [7] | outcome [8]
1 | CCc1nc2ccc(C(=O)OC)nc2n1Cc1ccc2oc(-c3ccccc3N)c(Br)c2c1 | 75% (active) | 8 | -2 | 93% (active) | inactive | inactive | inactive | inactive
2 | O=C(Nc1ccc(F)cc1)N1CCCN(c2ccnc3cc(Cl)ccc23)CC1 | 16% | 7 | -1 | 97% (active) | inactive | inactive | inactive | inactive
3 | CC(=O)N[C@H](C(=O)Nc1ccc(-c2ccc(-c3nc4ccc(C(F)(F)F)cc4[nH]3)cc2)cc1)C(C)C | 76% (active) | 24 | 7 | 88% (active) | inactive | inactive | inactive | inactive
4 | O=C(Nc1ccc(-c2ccccc2)cc1)Nc1cccc(Cn2cnc(N3CCCNCC3)cc2=O)c1 | 13% | 8 | 4 | 88% (active) | inactive | inactive | inactive | inactive
5 | COc1ccc(NC(=O)[C@H](CC(C)C)Nc2cc(C)nc(NCCOc3ccccc3)n2)cc1 | 65% (active) | -1 | 4 | 100% (active) | inactive | inactive | inactive | inactive
6 | CCNc1cc(C(=O)N[C@@H](Cc2ccccc2)[C@H](O)CN[C@@H]2CCc3ccccc32)cc(N2CCCC2=O)c1 | 93% (active) | -5 | 6 | 92% (active) | inactive | inactive | inactive | inactive
7 | O=C(N[C@@H](CC1CCCCC1)C(=O)NCCN1CCCCC1)c1ccc(O)c(-c2cccc(C(F)(F)F)c2)c1 | 97% (active) | -5 | 6 | 99% (active) | inactive | inactive | inactive | inactive
8 | CCCNCc1ccc(-c2ccc(CN(Cc3cnc(C)cn3)C(=O)c3nn(-c4ccccc4)nc3C)cc2)nc1 | 49% | 22 | 0 | 99% (active) | inactive | inactive | inactive | inactive
9 | Cc1nnsc1C(=O)Nc1cccc(-c2ccc(-c3nc4ccccc4[nH]3)cc2)c1 | 58% (active) | 48 | 0 | 100% (active) | inactive | inactive | inactive | inactive
10 | CNCCNCc1cccc(-c2cccc(-c3nc4ccc(F)cc4[nH]3)c2)c1 | 15% | 20 | -2 | 98% (active) | inactive | inactive | inactive | inactive
11 | Cc1ccc(CNC(=O)[C@H](Cc2ccccc2)Nc2cc(C)nc(NCCc3ccc(F)cc3)n2)cc1 | 22% | 10 | -3 | 98% (active) | inactive | inactive | inactive | inactive
12 | c1ccc(CCNCc2ccc(-c3ccc(CNC4CCN(Cc5ccccc5)CC4)cc3)nc2)cc1 | 99% (active) | 34 | -1 | 101% (active) | inactive | inactive | inactive | inactive
13 | COc1ccc(NC(=O)Nc2ccc(Nc3nc(C)cc(N4CCCC4)n3)cc2)cc1 | 100% (active) | 14 | -2 | 101% (active) | inactive | inactive | inactive | inactive
14 | Oc1cc(Nc2ccnc3cc(-c4cccc(CN5CCOCC5)c4)ccc23)c(F)cc1Cl | 89% (active) | 12 | -4 | 100% (active) | inactive | inactive | inactive | inactive
15 | NC1CCN(Cc2ccc(-c3ccc(-c4nc5ccccc5[nH]4)cc3)cc2)C1 (centres undefined) | 100% (active) | 34 | -5 | 101% (active) | inactive | inactive | inactive | inactive
16 | CCc1cn2c3c(cc(C(=O)N[C@@H](Cc4cccc(F)c4)[C@H](O)CNC4CC4)cc13)N(C)S(=O)(=O)CC2 | 98% (active) | 2 | 1 | 98% (active) | inactive | inactive | inactive | inactive
17 | Cc1ccc(CNC(=O)[C@H](CCCN)Nc2cc(C)nc(Nc3ccccc3)n2)cc1 | -4% | -2 | 2 | 90% (active) | inactive | inactive | inactive | inactive
18 | CCn1c(-c2cc(C)on2)nc2cnc(Oc3ccc(C(=O)N4CC(=O)N(C)C4C(C)(C)C)cc3)cc21 (centres undefined) | 57% (active) | 44 | 4 | 81% (active) | inactive | inactive | inactive | inactive
